# Results taken from PubChem BioAssay.
# Activity calls are given as the source filed them.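 The calls were made as follows, unless noted: active = inhibition at or above 50% at 10 µM; inactive = inhibition below 50%.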
# Experiments:
# [1] = inhibitors of TNFa-induced NFkB p65 translocation, primary screen, imaging, HUVEC, MLSMR starter and 10KST1 sets (AID 438;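 active = inhibition above 20% together with a positive visual image hit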;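 also: compound added about 3h40 before a 20 min TNFalpha stimulation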;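 as to inhibition: signal is the nuclear over cytoplasmic p65 intensity ratio per well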); settings: HUVEC TNFa-induced p65 nuclear translocation; cell count: measured here: nuclei count (cytotoxicity indicator), at 2.08 µM; inhibition: at 2 µM, stronger effect = higher value, 0% TNFa-plus-vehicle, 100% no-TNFa wells
# [2] = reduction of polyQ htt aggregates in cells – imaging, exon1htt(103Q)mCFP cells, high-content imaging, primary screen (AID 483;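 active = visual image review flags a hit and inhibition of aggregation exceeds 20%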;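 also: compound exposure lasted 3 days before fixation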;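 as to nuclei count: percent of the per-plate median nuclei count of sample wells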); settings: exon1htt(103Q)mCFP cell line, aggregate imaging, at 2 µM; inhibition of aggregation: stronger effect = higher value; nuclei count: measured here: cell count, toxicity
# [3] = endothelial E-selectin expression blockers – imaging, HUVEC, immunofluorescence, MLSMR starter and 10KST1 sets, primary screen (AID 487;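 active = visually confirmed hit in the image check and inhibition above 20%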;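 as to inhibition: signal is fraction of cell area covered by stained E-selectin grains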;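 as to nuclei count: 100% = median nuclei count of all wells on the same plate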); settings: HUVEC TNFalpha-induced E-selectin immunofluorescence imaging, at 2 µM; inhibition: stronger effect = higher value; nuclei count: measured here: cell number, toxicity
# [4] = molecular target: Voltage-gated potassium channel subunit beta-2 (Rattus norvegicus) (UniProt P62483); assay: inhibitors of rat Kvbeta2 reductase activity – biochemical, NADPH fluorescence, primary screen (AID 622;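 active = fluorescence slope higher than the sample average by over 3 SD, cut at about -0.22 in these data, passing the limit was not always enough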;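 also: slope of raw intensity against log time taken from 70 to 1610 s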); settings: recombinant KvBeta, 4-cyanobenzaldehyde reduction, at 10 µM, stronger effect = higher value
# [5] = molecular target: Voltage-gated potassium channel subunit beta-2 (Rattus norvegicus) (UniProt P62483); assay: enhancers of rat Kvbeta2 NADPH turnover – biochemical, NADPH fluorescence, primary screen (AID 623;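 active = NADPH fluorescence slope more negative than the mean of all samples by about 3 SD, 99.7% confidence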;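 also: fluorescence intensity change per second fitted from 20 to 320 s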); settings: Recombinant KvBeta, NADPH fluorescence decrease slope, 10 min; at 10 µM; stronger effect = lower value
# [6] = molecular target: Alpha-2C adrenergic receptor (Homo sapiens) (UniProt P18825); assay: compounds altering alpha2C-coupled GIRK flux – cell-based, HEK293 alpha2C/GIRK1/2, thallium flux, primary screen (AID 624;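 active = fluorescence slope after compound addition differing from the mean of all screened samples at 99.7% confidence, in either direction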;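 also: slope of fluorescence ratio to pre-addition baseline per second over 15 to 24 s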); settings: thallium flux BTC fluorescence, at 10 µM, actives lie on both sides
# [7] = blockers of RIG-like receptor reporter activation – cell-based, Sendai virus stimulus, luciferase, 10K MLSCN set, TLR/RLR signaling modifier project, primary screen (AID 602276); settings: HEK293 RL24 IRF3 luciferase reporter, at 10 µM, stronger effect = higher value;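 also: firefly luciferase from ISG56 promoter only with Renilla not read in this screen; 0% = Sendai virus plus DMSO and 100% = medium plus DMSO without virus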
# [8] = TLR3 IRF3 reporter activation blockers – cell-based, poly I:C stimulus, luciferase, 10K MLSCN set, primary screen (AID 602277;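 active = inhibition of the reporter signal at or above 50%; inactive = inhibition below 50%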); settings: HEK293-TLR3 RL24 IRF3 luciferase reporter, at 10 µM, stronger effect = higher value
# Chain of Alpha-2C adrenergic receptor (Homo sapiens) (P18825 whole entry, looked up): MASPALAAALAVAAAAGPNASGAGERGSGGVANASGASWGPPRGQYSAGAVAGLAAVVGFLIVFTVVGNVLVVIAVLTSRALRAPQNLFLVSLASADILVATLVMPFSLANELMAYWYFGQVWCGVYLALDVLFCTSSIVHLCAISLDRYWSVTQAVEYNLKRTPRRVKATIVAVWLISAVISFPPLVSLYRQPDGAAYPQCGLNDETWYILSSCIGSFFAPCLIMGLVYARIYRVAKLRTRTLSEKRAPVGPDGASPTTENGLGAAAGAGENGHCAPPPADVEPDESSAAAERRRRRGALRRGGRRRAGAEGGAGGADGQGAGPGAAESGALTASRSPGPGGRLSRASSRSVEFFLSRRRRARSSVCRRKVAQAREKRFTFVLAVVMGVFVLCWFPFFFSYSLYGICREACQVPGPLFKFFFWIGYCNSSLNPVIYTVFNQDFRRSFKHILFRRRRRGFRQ
# Chain of Voltage-gated potassium channel subunit beta-2 (Rattus norvegicus) (P62483 whole entry, looked up): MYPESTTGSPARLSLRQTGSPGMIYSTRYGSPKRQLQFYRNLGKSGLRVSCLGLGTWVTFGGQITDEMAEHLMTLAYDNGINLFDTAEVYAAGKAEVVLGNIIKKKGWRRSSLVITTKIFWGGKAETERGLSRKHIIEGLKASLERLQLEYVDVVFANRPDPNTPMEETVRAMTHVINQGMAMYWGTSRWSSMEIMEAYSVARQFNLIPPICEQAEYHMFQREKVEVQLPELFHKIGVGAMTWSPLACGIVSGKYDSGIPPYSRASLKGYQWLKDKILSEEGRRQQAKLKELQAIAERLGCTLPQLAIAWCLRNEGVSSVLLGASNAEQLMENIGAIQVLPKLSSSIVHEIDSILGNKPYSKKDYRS
Structure (SMILES),cell count [1],inhibition [1],inhibition of aggregation [2],nuclei count [2],inhibition [3],nuclei count [3],fluorescence slope [4],NADPH fluorescence slope [5],slope [6],inhibition [7],inhibition [8]
CC(=O)OC1c2ccccc2C(=O)N1Cc1ccccc1Cl (stereo not drawn),468,-2.8% (inactive),34% (inactive),61%,-13.3% (inactive),106%,-0.552 (inactive),-4.6e-05 (inactive),0.00651 (inactive),4.84% (inactive),27.6% (inactive)
O=C(Nc1nc(-c2ccccn2)cs1)C1CC1,673,-3.3% (inactive),2.7% (inactive),94.5%,-21% (inactive),115%,-0.482 (inactive),-7.5e-05 (inactive),0.00645 (inactive),-68.6% (inactive),-114% (inactive)
COc1cc2c(c(OC)c1)C(c1ccncc1)CC(=O)N2 (stereo not drawn),624,-11.6% (inactive),-25.7% (inactive),111%,-42.5% (inactive),116%,-0.565 (inactive),-2.7e-06 (inactive),0.0063 (inactive),-9.07% (inactive),3.48% (inactive)
CCOC(=O)CC(=O)c1cc(OC)c(OC)c(OC)c1,640,-0.6% (inactive),-4.2% (inactive),105%,-56% (inactive),106%,-0.432 (inactive),-2.1e-05 (inactive),0.00534 (inactive),5.89% (inactive),12.4% (inactive)
O=C(Nc1ccccc1N1CCCCC1)c1ncoc1-c1ccc(F)cc1,426,-1.8% (inactive),-0.9% (inactive),87.1%,-180% (inactive),122%,-0.424 (inactive),4.4e-06 (inactive),0.00948 (inactive),-3.24% (inactive),-51.9% (inactive)
Cc1nc2sc(C(c3ccccc3)N3CCN(c4ccccc4F)CC3)c(O)n2n1 (stereo not drawn),305,-1% (inactive),-6.7% (inactive),83.6%,8.6% (inactive),91.8%,-0.437 (inactive),0.000106 (inactive),0.00618 (inactive),5.03% (inactive),5.62% (inactive)
N#Cc1ccc(CSc2nnc(-c3cccs3)n2-c2ccccc2)cc1,369,-6% (inactive),-12.4% (inactive),99.1%,-50% (inactive),120%,-0.5 (inactive),9.2e-06 (inactive),0.00461 (inactive),-0.725% (inactive),2.95% (inactive)
CC(=O)N(C)C1(c2nnnn2CCOC(=O)Nc2ccc(Cl)cc2)CCCCC1,498,4.3% (inactive),5.4% (inactive),107%,-33.3% (inactive),105%,-0.398 (inactive),-3.1e-05 (inactive),0.00444 (inactive),1.79% (inactive),20.6% (inactive)
COc1ccc(-c2nc3c(c(SCC(=O)N4CCOCC4)n2)COC(C)(C)C3)cc1,510,23.4% (active),-8.2% (inactive),100%,33% (inactive),117%,-0.387 (inactive),1.1e-05 (inactive),0.00848 (inactive),12.6% (inactive),19.9% (inactive)
O=C(CSc1ccc2nnc(-c3ccccc3)n2n1)N1CCN(c2ccccc2)CC1,616,0.3% (inactive),9.9% (inactive),110%,-34.8% (inactive),111%,-0.592 (inactive),-3.7e-05 (inactive),0.00674 (inactive),-9.77% (inactive),3.8% (inactive)
COCCn1c(C23CC4CC(CC(C4)C2)C3)n[nH]c1=S,866,3.6% (inactive),-13.1% (inactive),106%,-91.1% (inactive),129%,-0.44 (inactive),-2.3e-05 (inactive),0.00347 (inactive),14.6% (inactive),42.9% (inactive)
Cn1c(=O)c2c(nc(SCC(=O)NCc3ccco3)n2C)n(C)c1=O,616,1.7% (inactive),19% (inactive),78.5%,-63.1% (inactive),100%,-0.611 (inactive),1.2e-05 (inactive),0.00578 (inactive),3.04% (inactive),5.37% (inactive)
O=C(CN1CCN(c2ccccn2)CC1)N1c2ccccc2CCc2ccccc21,568,3.3% (inactive),-0.5% (inactive),103%,46.8% (inactive),99.5%,-0.341 (inactive),-5.2e-05 (inactive),0.0046 (inactive),13% (inactive),15.9% (inactive)
O=C(C1CCCN(S(=O)(=O)c2cccs2)C1)N1CCc2ccccc2C1 (stereo not drawn),668,-3.6% (inactive),-29.8% (inactive),119%,-53.2% (inactive),109%,-0.586 (inactive),-5.1e-05 (inactive),0.0027 (inactive),13.1% (inactive),14.2% (inactive)
CC(=O)Nc1ccc(S(=O)(=O)NCC2CCC(C(=O)NCCCN3CCCC3=O)CC2)cc1 (stereo not drawn),318,-0.8% (inactive),5.9% (inactive),112%,-15.4% (inactive),106%,-0.484 (inactive),-3.3e-05 (inactive),0.00457 (inactive),20.7% (inactive),19.4% (inactive)
Cc1nn(Cc2ccc(C(=O)NC3CCCCC3)o2)c(C)c1Br,463,-0.6% (inactive),24.1% (inactive),72.2%,-30.6% (inactive),108%,-0.395 (inactive),-3.4e-05 (inactive),0.00387 (inactive),7.39% (inactive),11.6% (inactive)
CN1CCN(C(=O)c2ccc(CS(=O)(=O)c3c(Cl)cccc3Cl)o2)CC1,652,-0.5% (inactive),11.9% (inactive),96.9%,-24.1% (inactive),137%,-0.515 (inactive),-2.9e-05 (inactive),0.00604 (inactive),16.8% (inactive),24.4% (inactive)
c1ccc2c(c1)nc(NCCN1CCOCC1)c1nncn12,508,3.2% (inactive),25.2% (inactive),85.4%,-51.1% (inactive),99.2%,-0.587 (inactive),-4e-05 (inactive),0.00643 (inactive),12.4% (inactive),37.9% (inactive)
Cc1cnc(C(=O)Nc2nnc(C(C)C)s2)cn1,569,-8.8% (inactive),10.8% (inactive),107%,-28.6% (inactive),118%,-0.5 (inactive),-3.3e-05 (inactive),0.00641 (inactive),-25.1% (inactive),-89.5% (inactive)
CCOc1ccc(S(=O)(=O)N2CCN(c3ccc(C)cc3C)CC2)cc1,821,5.7% (inactive),-66.1% (inactive),98.4%,-30.7% (inactive),110%,-0.578 (inactive),-2.7e-05 (inactive),0.00897 (inactive),-5.26% (inactive),11.7% (inactive)
CC1CC(NC(=O)c2cnc3n(c2=O)CCS3)CC(C)(C)C1 (stereo not drawn),626,-2.3% (inactive),-23.1% (inactive),113%,-37.1% (inactive),112%,-0.56 (inactive),-4.4e-05 (inactive),0.00953 (inactive),16.9% (inactive),38.3% (inactive)
Cc1occc1-c1nc(-c2ccncc2)no1,706,7.3% (inactive),6% (inactive),95.3%,-46.6% (inactive),126%,-0.523 (inactive),1.8e-05 (inactive),0.00583 (inactive),-46.9% (inactive),-90.8% (inactive)
CCCn1nc(NC(=O)c2cccs2)c2cc3cc(OC)ccc3nc21,630,-6.8% (inactive),-8% (inactive),104%,-20.4% (inactive),112%,-0.119 (inactive),2.2e-05 (inactive),0.00675 (inactive),-4.8% (inactive),-37.7% (inactive)
Cc1ccc(C)c(/C(O)=C2\C(=O)C(=O)N(CCCN3CCOCC3)C2c2cccnc2)c1 (stereo not drawn),529,5.5% (inactive),-1.6% (inactive),109%,-280% (inactive),127%,-0.339 (inactive),-2.4e-06 (inactive),0.00619 (inactive),9.67% (inactive),21.1% (inactive)
C/C(N)=C(/C#N)C(=O)CSc1nnc(Nc2c(C)cccc2C)s1,354,13.1% (inactive),8.1% (inactive),70.3%,-30.9% (inactive),119%,-0.586 (inactive),-5.6e-05 (inactive),0.00543 (inactive),6.86% (inactive),2.86% (inactive)
COC(=O)C1=C(C)NC(C)=C(C(=O)OC)C1C1CC=CCC1 (stereo not drawn),377,1.7% (inactive),24.3% (inactive),91.2%,32.4% (inactive),93.7%,-0.456 (inactive),8.7e-05 (inactive),0.00547 (inactive),8.91% (inactive),22.8% (inactive)
CCCCCOC(=O)C1=C(C)N(C)C(=O)NC1c1cc(Br)c(O)c(OC)c1 (stereo not drawn),563,-9.9% (inactive),-39.7% (inactive),105%,25.8% (inactive),105%,-0.624 (inactive),5.7e-06 (inactive),0.0067 (inactive),1.53% (inactive),21.1% (inactive)
Cc1cc(NC(=O)CCCN2C(=O)c3cccnc3C2=O)no1,429,5.6% (inactive),17.7% (inactive),100%,-64.2% (inactive),79.6%,-0.459 (inactive),1.6e-05 (inactive),0.00763 (inactive),-4.41% (inactive),13.4% (inactive)
